# Data reported in the OligoGym collection.
# Columns and labels:
# Assay in all cases: pooled miR-30 sensor sort-seq; sequence = guide strand
# Conditions in all cases: shRNA
# PTPRT = target: PTPRT
# PXN = target: PXN
# PXDN = target: PXDN
# PTPN7 = target: PTPN7
# PYROXD1 = target: PYROXD1
# RAB11A = target: RAB11A
# QSOX1 = target: QSOX1
# QSER1 = target: QSER1
# Also: reference of the scale not given here.
sequence,measurement,setting,value
TAATCGAACACCAGCCTCCAGA,sensor-assay potency score (higher = more potent),PTPRT,-0.958
TCGTGCTCGAAGAAGCTGCCGT,sensor-assay potency score (higher = more potent),PXN,-0.594
TTGGTCTTGATCTTGAGCCTAT,sensor-assay potency score (higher = more potent),PTPRT,-0.529
TTTTCCACTTTCTGTCACCTGA,sensor-assay potency score (higher = more potent),PXDN,0.0535
TTCTCGTGGAACCCTTCGGGAC,sensor-assay potency score (higher = more potent),PXN,-1.59
TAGTGGACACATTTCTCCTTGC,sensor-assay potency score (higher = more potent),PTPN7,-0.219
TTTGTGACCATGACGATGCTGG,sensor-assay potency score (higher = more potent),PTPRT,0.113
TAACTCAATACAGTCATTCATT,sensor-assay potency score (higher = more potent),PYROXD1,-0.8
TTTCACAGTAGGGCTGTCCATC,sensor-assay potency score (higher = more potent),PXN,-0.695
TAGAAATCTATCAAAGTCGGTA,sensor-assay potency score (higher = more potent),PXN,0.0963
TTGAGTCGCAATGTAGTGCCGA,sensor-assay potency score (higher = more potent),PTPRT,-0.352
TTATAGCTCGATATCGCTCTTG,sensor-assay potency score (higher = more potent),RAB11A,-0.642
TACATTTTGCCGAGCTGCCTGC,sensor-assay potency score (higher = more potent),QSOX1,-0.913
TATTTCTCGCAAAGAATCCATC,sensor-assay potency score (higher = more potent),QSOX1,-1.27
TTTAGCTTTAGTAAGCTGTTTC,sensor-assay potency score (higher = more potent),PYROXD1,-0.591
TACTACTAGAAACAAACTCTTG,sensor-assay potency score (higher = more potent),QSER1,-0.942
TTCATTATCAACTTTATCTGAT,sensor-assay potency score (higher = more potent),QSER1,0.462
TATAGCTCGATATCGCTCTTGC,sensor-assay potency score (higher = more potent),RAB11A,0.186
TTCATCTGTAGGAACTGCCCTG,sensor-assay potency score (higher = more potent),RAB11A,0.239
TTGAATTTGATAGATAACTATG,sensor-assay potency score (higher = more potent),QSER1,-0.94
TTGAATAACATGACCTTCCATC,sensor-assay potency score (higher = more potent),QSER1,-0.458
TTGAAGTCTCTGCAGACTGCAC,sensor-assay potency score (higher = more potent),QSOX1,-0.833
TATAAGTTGATTCTTGAGCATT,sensor-assay potency score (higher = more potent),QSER1,-1.01
TAGCGCAGTCTCGGCAGCCGAA,sensor-assay potency score (higher = more potent),QSOX1,-1.38
TTTAAAGTAAAATACAACCGAT,sensor-assay potency score (higher = more potent),PYROXD1,-0.96
TTTCAATGAATGACAAACCATT,sensor-assay potency score (higher = more potent),RAB11A,-1.27
TACAACTGTATTTTCTCTGGAT,sensor-assay potency score (higher = more potent),QSER1,0.0285
TACATTTGTAGAGTCTAGGGCC,sensor-assay potency score (higher = more potent),RAB11A,0.146
TTGTGGCTAGACCAGAGCCAGA,sensor-assay potency score (higher = more potent),QSOX1,-1.92
TTGAACTGTAGGCTTGAGGAGT,sensor-assay potency score (higher = more potent),QSER1,-0.462
TATATTTAAATCTCAGACCTGG,sensor-assay potency score (higher = more potent),RAB11A,0.396
TGATTGTTCTTCAACATCGAAT,sensor-assay potency score (higher = more potent),PYROXD1,-0.94
TTTAATAACACTACATTCTCGA,sensor-assay potency score (higher = more potent),QSER1,0.61
TTGATTGTTCTTCAACATCGAA,sensor-assay potency score (higher = more potent),PYROXD1,-0.89
TTTGTGCTGGGACAGGTCCAGA,sensor-assay potency score (higher = more potent),QSOX1,-1.47
TATTGTTTTTCCATCAACCTGG,sensor-assay potency score (higher = more potent),RAB11A,0.22
TACTCTTCGTTATTTCTCGCAA,sensor-assay potency score (higher = more potent),QSOX1,-0.156
TTCCGGAACAGCAGGTAGCAAG,sensor-assay potency score (higher = more potent),QSOX1,-1.46
TTATCTGCTTTAGATTTGCTTC,sensor-assay potency score (higher = more potent),PYROXD1,-0.93
TATTTGATCGTGCTGTTCCTGG,sensor-assay potency score (higher = more potent),QSER1,-0.0695
TTTCTTGATGCTGATAACCATC,sensor-assay potency score (higher = more potent),QSER1,-1.25
TAGAGTCTCCTGAACTCGCTGC,sensor-assay potency score (higher = more potent),PYROXD1,0.751
